Measurements: PubChem BioAssay AID686940 (The Scripps Research Institute Molecular Screening Center, 2013)
Among all 370,000 compounds or so, about 2,600 (0.7%) were called active.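 How the source made its calls: active means inhibition above a per-plate cutoff, mean inhibition of test wells between control levels plus 3 SD (cut at about 38% in these data); inactive means the rest.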 For the sample, actives were picked, then their nearest neighbours and some compounds at random.

Molecular target: COUP transcription factor 2 (Homo sapiens) (UniProt P24468)
Assay: COUP-TFII reporter suppression in human cells – cell-based, luciferase reporter, HEK293T, luminescence, primary screen (AID 686940);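 further: cells cotransfected with COUP-TFII expression vector driving the NGFI-A reporter; 0% = median of COUP-TF2 test wells and 100% = reporter-only cells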
Conditions: HEK293T NGFI-A luciferase reporter, at 8.6 µM, hits give high values

Chain of COUP transcription factor 2 (Homo sapiens) (P24468 whole entry, looked up): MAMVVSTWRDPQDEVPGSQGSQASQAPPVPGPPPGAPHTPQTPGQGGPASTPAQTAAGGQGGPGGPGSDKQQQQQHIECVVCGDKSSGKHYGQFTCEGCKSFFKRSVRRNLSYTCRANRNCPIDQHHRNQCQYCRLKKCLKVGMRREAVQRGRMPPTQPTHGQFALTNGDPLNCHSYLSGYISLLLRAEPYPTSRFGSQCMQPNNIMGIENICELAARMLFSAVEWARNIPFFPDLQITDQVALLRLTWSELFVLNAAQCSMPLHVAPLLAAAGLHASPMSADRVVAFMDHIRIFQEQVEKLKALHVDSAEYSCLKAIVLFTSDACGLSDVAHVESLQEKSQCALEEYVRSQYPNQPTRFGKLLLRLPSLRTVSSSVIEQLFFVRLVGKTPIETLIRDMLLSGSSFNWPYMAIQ

| Compound | inhibition |
| --- | --- |
| Fc1ccc2nc(COCc3nc4ccc(F)cc4[nH]3)[nH]c2c1 | -29.3% (inactive) |
| COC(=O)[C@]12C[C@H](CC(=O)NCc3cccc4ccccc34)C(=O)N(CCc3ccc(OC)c(OC)c3)C1=C[C@H](C1CCCC1)O[C@@H]2C | 13.6% (inactive) |
| COc1cccc(CNc2nc(NCc3cccs3)nc3ccsc23)c1 | 45.6% (active) |
| CCCCN1C(=O)C(=O)N(CC(=O)Nc2cccc(C(C)=O)c2)C1=O | 0.73% (inactive) |
| O=C(c1c(F)cccc1Cl)N1CCN(S(=O)(=O)c2ccc3c(c2)OCCCO3)CC1 | 18% (inactive) |
| COC(=O)C12C=C3CC(c4ccccc4)=C3C(=O)N1Cc1[nH]c3ccccc3c1C2 (stereo unspecified) | 5.87% (inactive) |
| O=C1C(=O)N(Cc2ccc(-c3ccsc3)cc2)c2ccc(OC(F)(F)F)cc21 | -43.7% (inactive) |
| O=S1(=O)c2c(NCc3ccco3)cccc2Oc2ccccc2CN1Cc1cn(Cc2cccc(C(F)(F)F)c2)nn1 | -1.36% (inactive) |
| CCOC(=O)[C@@]12CN(C(=O)OC(C)(C)C)CC=C1N(Cc1ccc(OC)cc1)C(=O)[C@H]2CC(=O)NCc1ccc(OC)c(OC)c1 | -0.1% (inactive) |
| COc1cccc(CNC(=O)C2CCCN(c3nc4ccccc4o3)C2)c1OC (stereo unspecified) | -7.71% (inactive) |
| Cc1ccc(-n2c(SCC(=O)Nc3ccc(S(=O)(=O)Nc4nccs4)cc3)nnc2-c2ccccn2)cc1 | -5.91% (inactive) |
| CC[n+]1cc(C)ccc1/C=C/c1ccc(N(C)C)cc1 | 74.1% (active) |
| COc1ccc(/C=C2/SC(=O)N(CCCCCC(=O)Nc3ccccc3C(=O)O)C2=S)cc1 | 48% (active) |
| Cc1ccc(-n2c(SCC(=O)Nc3cccc4ccccc34)nnc2-c2ccccn2)cc1 | 14.2% (inactive) |
| CCOC(=O)C1(Cc2cccc(OC)c2)CCN(Cc2csc(C(C)=O)c2)CC1 | -6.31% (inactive) |
| O=C(c1ccccc1)c1ccc(-c2ccccc2C(=O)NC2CCCCN(Cc3ccc(Cl)cc3)C2=O)cc1 (stereo unspecified) | -10.4% (inactive) |
| Cc1ccc(S(=O)(=O)N2CCC3(CC2)OCCO3)c(C)c1 | 0.83% (inactive) |
| CN(c1cccc(NC(=O)c2ccc(CN3CCc4ccccc4C3)cc2)c1)S(C)(=O)=O | 61.4% (active) |
| CC(=O)OCCN1CCCC12CCC(c1ccccc1)CC2 (stereo unspecified) | -6.1% (inactive) |
| Cc1ccc(-c2nc3c(C)cc(Br)cn3c2Cc2ccccc2)cc1 | -5.6% (inactive) |
| COC(=O)[C@]1(S(=O)(=O)c2ccccc2)C[C@@H]2ON=C(c3ccc(OC)cc3)[C@@H]2C1 | 3.59% (inactive) |
| CCOC(=O)C1(Cc2ccccc2)CCN(Cc2cn(C(C)=O)c3ccccc23)CC1 | 19.5% (inactive) |
| CCCOC1CCCN(C(=O)c2cc(COc3cncc(Cl)c3)on2)C1 (stereo unspecified) | -19.1% (inactive) |
| O=C(c1ccncc1)N1CC[C@H]2[C@H](CCCN2Cc2ccc(F)cc2)C1 | -20.6% (inactive) |
| COc1ccc(Cn2cc(CN3[C@@H](CC(C)C)COc4cc(Br)ccc4S3(=O)=O)nn2)cc1 | 0.76% (inactive) |
| CC(NC(=O)CCC(=O)N1CCN(S(=O)(=O)c2ccc(Cl)cc2)CC1)c1ccccc1 (stereo unspecified) | -14.9% (inactive) |

| Compound | inhibition |
| --- | --- |
| CC(Nc1nc(C(F)(F)F)nc2ccccc12)c1cccs1 (stereo unspecified) | -15.1% (inactive) |
| C=C1C(C(C)C)N(C)C2=NC(c3ccccc3)CC(=O)N12 (stereo unspecified) | -5.15% (inactive) |
| C=CCN1C(=O)[C@@H](CC(=O)NCCCOCCCC)[C@]2(C(=O)OCC)CCCCC/C=C/12 | -5.26% (inactive) |
| C=CCn1c(SCC(N)=O)nnc1-c1ccccc1OC | 9.3% (inactive) |
| COc1ccc(CC(N)c2csc(NC(=O)Nc3ccc(C(C)C)cc3)n2)cc1 (stereo unspecified) | 15.8% (inactive) |
| CCCOC(=O)c1[nH]c2c(c1C)C(=O)CC(c1cc(OC)c(OC)c(OC)c1)C2 (stereo unspecified) | 62.1% (active) |
| CCOC(=O)c1csc(NC(=O)C2CCCN(S(=O)(=O)c3ccc(Cl)s3)C2)n1 (stereo unspecified) | 22.3% (inactive) |
| COc1ccc(S[C@]2(C(=O)N(C)C)CC(=O)N(c3ccc(OC)cc3)[C@@H]2c2ccc(OC)cc2)cc1 | -1.97% (inactive) |
| COC(=O)[C@]12C[C@H](CC(=O)NCc3ccccc3)C(=O)N(CCC3=CCCCC3)C1=C[C@H](C(C)C)O[C@@H]2C1CC1 | 2.64% (inactive) |
| COc1ccccc1CNC(=O)c1ccc(Cl)c(S(=O)(=O)N2CCCC2)c1 | 0.19% (inactive) |
| COc1ccc(-c2nn(C)c(=O)c3ccccc23)cc1NC(=O)COc1ccccc1 | -20.3% (inactive) |
| COc1cc(SC)ccc1C(=O)Nc1nc(C)cs1 | 67.9% (active) |
| O=C1C=C(c2ccnc3cc(Cl)ccc23)C[C@@H](c2ccc3c(c2)OCO3)C1 | 56% (active) |
| c1csc(-c2nnc(SCc3nc4ccccc4[nH]3)o2)c1 | -10.7% (inactive) |
| COc1ccnc(NC(=S)N2CCN(c3ncc(C(F)(F)F)cc3Cl)CC2)c1 | -6.96% (inactive) |
| CC(C)OC(=O)c1sc2nc3c(cc2c1N)C(=O)CCC3 | -22.1% (inactive) |
| CCCCCc1c(-c2cccc(Br)c2)ncn1CCc1ccccc1OC | 6.5% (inactive) |
| O=C(CCl)NC1CCCCN(Cc2cccc(C(F)(F)F)c2)C1=O (stereo unspecified) | 4.87% (inactive) |
| C=CCN1C(=O)[C@@H](CC(=O)NCC2CCCCC2)[C@]2(C(=O)OC)CCCCC=C12 | 2.77% (inactive) |
| CC(=O)c1c(C)oc2ccc(NS(=O)(=O)c3ccccc3)cc12 | 21.9% (inactive) |
| NS(=O)(=O)c1ccc(CCNC(=O)c2ccc(Cl)c(S(=O)(=O)N3CCCCCC3)c2)cc1 | 60.3% (active) |
| OC[C@@H]1CN(Cc2cccs2)C[C@H](n2cnc3c(Nc4ccccc4)ncnc32)O1 | 10.6% (inactive) |
| Cc1nc2ccccc2cc1OCc1ccc(F)cc1 | 41.9% (active) |
| CCOC(=O)C1CCN(C(=O)C(C)(C)NC(=O)Nc2ccccc2Cl)CC1 | 25.7% (inactive) |
| O=C(CN1C(=O)c2ccccc2S1(=O)=O)N1CCc2ccccc21 | 57.8% (active) |
